# Where “and” joins values, the source holds several entries; their conditions need not be identical. Identical values can stand only once. For some assays here: Measured potencies and affinities stand elsewhere. Calls of active or inactive are those of the source.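 The calls were made as follows, unless noted: active = thallium flux through the channel raised or lowered by more than 3 SD from vehicle-only wells, actives on both sides; inactive = the rest.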
# Legend:
# [1] = blockers of polyQ-driven CASP3 activation – cell-based (AID 1583); settings: polyglutamine-induced caspase-3 activation, cell assay; stronger effect = higher value;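 tested at 10 µM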
# [2] = yeast 75Q aggregation reduction – 75Q-TubU reporter (AID 1593); settings: Yeast 75Q polyglutamine aggregation reporter
# [3] = restoration of touch response, mutant HTT neurons – whole organism, C. elegans mechanosensory neurons, N-terminal huntingtin (AID 1599); settings: C. elegans polyQ-huntingtin mechanosensory neurons, stronger effect = higher value
# [4] = blockers of cytochrome c efflux from mitochondria – biochemical, purified mitochondria (AID 1603); settings: stronger effect = lower value;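 also: mouse liver mitochondria challenged with calcium chloride; signal normalized to the plate average as 100%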
# [5] = polyglutamine aggregate formation blockers (AID 1604); settings: polyglutamine-induced protein aggregation inhibition assay; stronger effect = higher value; tested at 2.5 µM
# [6] = glutamate transport activators, MN-1 cells, MN-1 cell line (AID 1612); settings: MN-1 motor neuron cells, stronger effect = higher value;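 also: tested at 1 µM final; 0% = mean of DMSO vehicle wells on each plate; positive means more glutamate uptake than control and negative means less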
# [7] = 75Q-TubH aggregate inhibition, S. cerevisiae, yeast (AID 1616); settings: S. cerevisiae 75Q-TubH polyglutamine aggregation suppression; stronger effect = higher value
# [8] = signal quenchers or enhancers, Cy5 substrate/SSB – biochemical, NIH Clinical Collection, E. coli SSB, artefact control for HCV NS3 helicase inhibitor project (AID 743268; call rule not given here); settings: Cy5-oligo bound E. coli SSB, fluorescence interference
# [9] = tested on: Hepatitis C virus NS3 helicase; assay: blockers of NS3h binding to DNA – biochemical, fluorescence polarization, NIH Clinical Collection, primary screen (AID 743270; call rule not given here); settings: NS3 helicase binding to Cy5-dT15 DNA, stronger effect = higher value, concentration not given here
# [10] = target: Single-stranded DNA-binding protein (Escherichia coli (strain K12)) (UniProt P0AGE0); assay: SSB-ssDNA binding inhibitors – biochemical, fluorescence polarization, NIH Clinical Collection, counter-screen for HCV NS3 helicase inhibitor project (AID 743271; in the data active = inhibition above about 28%); settings: E. coli SSB-DNA binding, stronger effect = higher value, concentration not given here
# [11] = compounds distorting NS3 helicase fluorescence signal – biochemical, NIH Clinical Collection, artefact control for HCV NS3 helicase inhibitor project (AID 743272; call rule not given here;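 also: HCV NS3 helicase with a Cy5 labelled single stranded DNA probe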); settings: fluorescence interference counterscreen, HCV NS3 helicase assay; stronger effect = lower value
# [12] = target: Calcium-activated potassium channel subunit alpha-1 (Homo sapiens) + Leucine-rich repeat-containing protein 26 (Homo sapiens) (UniProt Q12791+Q2I0M4); assay: BK channel mutant inhibitors and activators – cell-based, U2OS BacMam, thallium flux, beta subunits, selectivity assay, profiling panel (AID 1259406); settings: U2OS BacMam BK variants, F380Y/Slo1WT/gamma1, at 30 µM;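 also: initial slope of Thallos dye fluorescence rise after thallium is added; log ratio against the mean of 0.3% DMSO vehicle wells on the same plate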
# Calcium-activated potassium channel subunit alpha-1 (Homo sapiens) + Leucine-rich repeat-containing protein 26 (Homo sapiens), sequence (Q2I0M4 whole entry, looked up, one chain of several): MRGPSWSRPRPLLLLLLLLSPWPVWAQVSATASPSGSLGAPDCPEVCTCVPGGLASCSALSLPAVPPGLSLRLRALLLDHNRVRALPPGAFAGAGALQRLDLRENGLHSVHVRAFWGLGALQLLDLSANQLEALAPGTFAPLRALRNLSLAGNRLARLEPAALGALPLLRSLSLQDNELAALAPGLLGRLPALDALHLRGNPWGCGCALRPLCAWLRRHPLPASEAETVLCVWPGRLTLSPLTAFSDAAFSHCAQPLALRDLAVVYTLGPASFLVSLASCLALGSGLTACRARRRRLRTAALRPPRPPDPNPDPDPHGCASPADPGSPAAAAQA
# R275C = assay: as above; settings: U2OS BacMam BK variants, at 30 µM
# R275C/beta1 = assay: as above; settings: U2OS BacMam BK variants, at 30 µM
# R275C/beta2Delta = assay: as above; settings: U2OS BacMam BK variants, at 30 µM
# R275C/beta4 = assay: as above; settings: U2OS BacMam BK variants, at 30 µM
# R275C/Slo1WT/beta2 = assay: as above; settings: U2OS BacMam BK variants, at 30 µM
# [13] = growth inhibition, single agent or in combination, cell-based, chromothripsis tumors, cisplatin or BGB combos (AID 1671449; in the data active = inhibition above about 80%;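 also: cells exposed for 96 hours; 0% = vehicle DMSO and 100% = killing by high DMSO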); settings: LFS_MB_P medulloblastoma cells
# [14] = growth inhibition, single agent and combos, cell-based, chromothripsis tumors, cisplatin or BGB combos (AID 1671450; in the data active = inhibition above about 80%;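 also: cells exposed to compound for four days; 0% = vehicle DMSO and 100% = cell killing by high DMSO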); settings: HDN33 neuroblastoma cells, stronger effect = higher value
# [15] = growth inhibition, single agents and combos, HTB85, cell-based, BGB or cisplatin IC20 combos, synergistic combos for chromothripsis tumors (AID 1671453; in the data active = inhibition above about 80%;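 also: cells exposed for 96 hours before readout; 0% = vehicle DMSO and 100% = high DMSO killing control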); settings: HTB85 osteosarcoma cells, drug combinations, stronger effect = higher value
smiles,measurement,setting,value
CC1=C(/C=C/C(C)=C/C=C/C(C)=C/C(=O)O)C(C)(C)CCC1,inhibition,[1],16%
same,score,[2],0.91
same,rescue above control,[3],3.71
same,cytochrome c release ratio,[4],3.67
same,inhibition of aggregation,[5],19.4%
same,glutamate uptake change,[6],-29.4%
same,aggregation suppression score,[7],0.795
same,fluorescence ratio,[8],1.02 (inactive)
same,inhibition,[9],1.36% (inactive)
same,inhibition,[10],2.57% (inactive)
same,fluorescence ratio,[11],0.87 (inactive)
same,log fold change Tl+ flux,[12],0.0114 (inactive)
same,log fold change Tl+ flux,R275C,0.0107 (inactive)
same,log fold change Tl+ flux,R275C/beta1,0.0531 (inactive)
same,log fold change Tl+ flux,R275C/beta2Delta,0.0707 (inactive)
same,log fold change Tl+ flux,R275C/beta4,-0.0336 (inactive)
same,log fold change Tl+ flux,R275C/Slo1WT/beta2,-0.0605 (inactive)
CN=C(NC#N)NCCSCc1nc[nH]c1C,inhibition,[1],15.1%
same,score,[2],1.08
same,rescue above control,[3],-9.17
same,cytochrome c release ratio,[4],1.04
same,inhibition of aggregation,[5],58.9%
same,glutamate uptake change,[6],-5.55%
same,aggregation suppression score,[7],1.05
same,fluorescence ratio,[8],0.98 (inactive)
same,inhibition,[9],-3.18% (inactive)
same,inhibition,[10],-2% (inactive)
same,fluorescence ratio,[11],0.94 (inactive)
same,log fold change Tl+ flux,[12],0.0464 (inactive)
same,log fold change Tl+ flux,R275C,0.00692 (inactive)
same,log fold change Tl+ flux,R275C/beta1,-0.0361 (inactive)
same,log fold change Tl+ flux,R275C/beta2Delta,0.00462 (inactive)
same,log fold change Tl+ flux,R275C/beta4,0.0223 (inactive)
same,log fold change Tl+ flux,R275C/Slo1WT/beta2,0.0339 (inactive)
O=C(O)c1cccnc1,inhibition,[1],1.52%
same,score,[2],1.31
same,rescue above control,[3],2.74
same,cytochrome c release ratio,[4],0.86
same,inhibition of aggregation,[5],67.8%
same,glutamate uptake change,[6],-8.8%
same,aggregation suppression score,[7],1.88
same,fluorescence ratio,[8],1.05 (inactive)
same,fluorescence ratio,[11],0.99 (inactive)
same,log fold change Tl+ flux,[12],-4.3e-05 (inactive)
same,log fold change Tl+ flux,R275C,0.0183 (inactive)
same,log fold change Tl+ flux,R275C/beta1,-0.00198 (inactive)
same,log fold change Tl+ flux,R275C/beta2Delta,0.0288 (inactive)
same,log fold change Tl+ flux,R275C/beta4,0.0274 (inactive)
same,log fold change Tl+ flux,R275C/Slo1WT/beta2,-0.00368 (inactive)
CCCCNc1cc(C(=O)O)cc(S(N)(=O)=O)c1Oc1ccccc1,inhibition,[1],4.16%
same,score,[2],1.19
same,rescue above control,[3],-11.4
same,cytochrome c release ratio,[4],1.53
same,inhibition of aggregation,[5],71.8%
same,glutamate uptake change,[6],-4.68%
same,aggregation suppression score,[7],1.32
same,fluorescence ratio,[8],1.02 (inactive)
same,inhibition,[9],-5.91% (inactive)
same,inhibition,[10],-2.76% (inactive)
same,fluorescence ratio,[11],0.97 (inactive)
same,log fold change Tl+ flux,[12],-0.0253 (inactive)
same,log fold change Tl+ flux,R275C,-0.00799 (inactive)
same,log fold change Tl+ flux,R275C/beta1,0.0319 (inactive)
same,log fold change Tl+ flux,R275C/beta2Delta,-0.0196 (inactive)
same,log fold change Tl+ flux,R275C/beta4,0.0225 (inactive)
same,log fold change Tl+ flux,R275C/Slo1WT/beta2,0.0333 (inactive)
O=C(O)c1cc(=O)c2c(OCC(O)COc3cccc4oc(C(=O)O)cc(=O)c34)cccc2o1,inhibition,[1],-4.9%
same,score,[2],1.69
same,rescue above control,[3],9.88
same,cytochrome c release ratio,[4],0.89
same,inhibition of aggregation,[5],65.5%
same,glutamate uptake change,[6],-4.58%
same,aggregation suppression score,[7],1.35
same,fluorescence ratio,[8],1.02 (inactive)
same,inhibition,[9],-2.27% (inactive)
same,inhibition,[10],3.34% (inactive)
same,fluorescence ratio,[11],1.03 (inactive)
same,log fold change Tl+ flux,[12],-0.0248 (inactive)
same,log fold change Tl+ flux,R275C,-0.0035 (inactive)
same,log fold change Tl+ flux,R275C/beta1,-0.0241 (inactive)
same,log fold change Tl+ flux,R275C/beta2Delta,-0.0325 (inactive)
same,log fold change Tl+ flux,R275C/beta4,-0.125 (inactive)
same,log fold change Tl+ flux,R275C/Slo1WT/beta2,0.015 (inactive)
S=c1nc[nH]c2nc[nH]c12,inhibition,[1],26.7%
same,score,[2],1.45
same,rescue above control,[3],-8.7
same,cytochrome c release ratio,[4],0.93
same,inhibition of aggregation,[5],66.2%
same,glutamate uptake change,[6],12.1%
same,aggregation suppression score,[7],1.29
same,fluorescence ratio,[8],1.03 (inactive)
same,inhibition,[9],-1.36% (inactive)
same,inhibition,[10],0.29% (inactive)
same,fluorescence ratio,[11],0.99 (inactive)
same,inhibition,"[13]; at 0.5 µM, stronger effect = higher value",-16.7% (inactive) and -25.3% (inactive) and -23.4% (inactive)
same,inhibition,"[13]; measured here: combination with BGB IC20, at 0.005 µM",-9.64% and 14% and 16.4%
same,inhibition,"[13]; measured here: combination with BGB IC40, at 0.005 µM",-23.4% and -1.54% and -20.6%
same,inhibition,"[13]; measured here: combination with BGB IC40, at 0.05 µM",-13.7% and 4.76% and 13.1%
same,inhibition,"[13]; measured here: combination with cisplatin, at 0.5 µM, stronger effect = higher value",-46.7% and -35.2% and -28.2%
same,inhibition,"[13]; measured here: combination with cisplatin, at 5 µM, stronger effect = higher value",-18.6% and -9.9% and -19.4%
same,inhibition,"[14]; BGB combo, at 5 µM",6.4% and -7.61% and -1.61%
same,inhibition,[14]; at 0.5 µM,21.5% (inactive) and -7.1% (inactive) and 2.79% (inactive)
same,inhibition,"[14]; cisplatin combo, at 5 µM",17.2% and 3.9% and 15.7%
same,inhibition,"[14]; measured here: with BGB IC20 combination, at 0.5 µM",17.6% and -24.1% and -7.78%
same,inhibition,"[14]; measured here: with cisplatin IC20 combination, at 0.5 µM",11.8% and -15.2% and -7.14%
same,inhibition,"[14]; single agent, at 5 µM",55.5% and 46.9% and 55.8%
same,inhibition,[15]; at 0.5 µM,-18.6% (inactive) and -13.7% (inactive) and -28.1% (inactive)
same,inhibition,"[15]; measured here: with BGB IC20, at 0.5 µM",-53.8% and -19.7% and -40.4%
same,inhibition,"[15]; measured here: with BGB IC20, at 5 µM",-9.25% and -19% and -8.77%
same,inhibition,"[15]; measured here: with cisplatin IC20, at 0.5 µM",-18.6% and -5.87% and -28%
same,inhibition,"[15]; measured here: with cisplatin IC20, at 5 µM",-12.1% and 4.25% and -34.8%
same,inhibition,"[15]; single agent, at 5 µM",18.8% and -4.98% and -9.17%
same,log fold change Tl+ flux,[12],-0.0406 (inactive)
same,log fold change Tl+ flux,R275C,-0.0342 (inactive)
same,log fold change Tl+ flux,R275C/beta1,0.0271 (inactive)
same,log fold change Tl+ flux,R275C/beta2Delta,-0.0376 (inactive)
same,log fold change Tl+ flux,R275C/beta4,-0.0907 (inactive)
same,log fold change Tl+ flux,R275C/Slo1WT/beta2,0.0711 (inactive)
CCOC(=O)C1=C(C)NC(C)=C(C(=O)OC)C1c1cccc([N+](=O)[O-])c1 (stereo not drawn),fluorescence ratio,[8],1 (inactive)
same,inhibition,[9],4.36% (inactive)
same,inhibition,[10],8.37% (inactive)
same,fluorescence ratio,[11],1.03 (inactive)
same,log fold change Tl+ flux,[12],0.00177 (inactive)
same,log fold change Tl+ flux,R275C,0.0204 (inactive)
same,log fold change Tl+ flux,R275C/beta1,0.00401 (inactive)
same,log fold change Tl+ flux,R275C/beta2Delta,-0.0485 (inactive)
same,log fold change Tl+ flux,R275C/beta4,-0.023 (inactive)
same,log fold change Tl+ flux,R275C/Slo1WT/beta2,0.016 (inactive)

# Reference: PubChem BioAssay
